Measured values taken from PubChem BioAssay (NCI).
This is part of a sample that, as a whole, favours compounds with a hit. Of some 83,000 tested, about 20% had one in any assay.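 In brief: 96-well plates, 48 h treatment, single concentration, percent growth endpoint.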 A number with no mark means an inactive call. Activity calls are given as the source filed them. The calls were made as follows: active = growth percent below 10; inactive = the rest.

The compounds below were run on OVCAR-3 ovarian (assay: NCI-60 one-dose screen, 48 h (100 = growth as untreated, 0 = no growth, -100 = all killed)). Conditions: 10 µM unless noted.

**Q.** With `O=S(=O)(NCCCNc1nccc(-n2ccc3cccnc32)n1)c1cccc(C(F)(F)F)c1` as the compound, how does the growth read?
**A.** 112%

**Q.** `CC(C)(C)n1cc(-c2ccnc(NCCNS(=O)(=O)c3ccc(F)cc3)c2)c(-c2cccc(O)c2)n1` was tested. Which growth did it give?
**A.** 70.5%

**Q.** For `Cc1ccc(-c2cc3nc(C(Cl)Cl)nc(-c4ccccc4C)n3n2)cc1`, which growth is on record?
**A.** 22.4%

**Q.** How did the growth turn out when `O=C(NNC(=O)N1c2ccccc2C=Cc2ccccc21)c1ccc2ccccc2c1` was run?
**A.** 101%

**Q.** With `CN(C[C@H]1Cc2c(cccc2N2CCN(Cc3ccccn3)CC2)CN1)[C@H]1CCCc2cccnc21` as the compound, how does the growth read?
**A.** 64.9%

**Q.** How did the growth turn out when `CCCCCCCCC(C)OC(=O)c1nn(C(C)=O)c2ccccc12` (stereo not given) was run?
**A.** 110%

**Q.** With `OC(c1cc2cc(Br)ccc2c2cc(Br)ccc12)C1CCCCN1` (stereo not given) as the compound, how does the growth read?
**A.** -91.9% (active)

**Q.** How did the growth turn out when `O=C(NS(=O)(=O)c1ccc2ccccc2c1)n1cc(-c2ccncc2)c(-c2ccc(Cl)c(O)c2)n1` was run?
**A.** 133%

**Q.** `Cc1cc(N)n(S(=O)(=O)c2oc(-c3ccccc3)nc2C#N)n1` was tested. Which growth did it give?
**A.** 89.9%

**Q.** `O=[N+]([O-])c1ccc(C(c2ccccc2)c2ccccc2)cc1` was tested. Which growth did it give?
**A.** 98.9%

**Q.** With `CN(C)c1oc(C2OC2c2ccccc2)nc1C#N` (stereo not given) as the compound, how does the growth read?
**A.** 105%

**Q.** Which growth does the source give for `Cc1ccc(S(=O)(=O)NC(=O)n2cc(-c3ccncc3)c(-c3ccc(Cl)c(O)c3)n2)cc1` here?
**A.** 146%

**Q.** `CN(CCCCN(C[C@H]1Cc2ncccc2CN1)[C@H]1CCCc2cccnc21)C1CCC(F)(F)CC1` was tested. Which growth did it give?
**A.** 98.4%

**Q.** For `Cc1cc(C2(c3cc(C)c(O)cc3C)OS(=O)(=O)c3ccccc32)c(C)cc1O`, which growth is on record?
**A.** 107%

**Q.** `CC1CN(c2oc(-c3ccccc3)nc2C#N)CC(C)O1` (stereo not given) was tested. Which growth did it give?
**A.** 116%

**Q.** `NC(=O)CCCN1C/C(=C\c2ccccc2)C(=O)c2ccccc21` was tested. Which growth did it give?
**A.** 109%

**Q.** For `Cc1ccc(S(=O)(=O)NCCCNc2cc(-c3cn(C(C)(C)C)nc3-c3cccc(O)c3)ccn2)cc1`, which growth is on record?
**A.** 74.6%

**Q.** `COc1ccc(NC(=O)c2c(Nc3ccc(OC)cc3OC)n[nH]c2N)c(OC)c1` was tested. Which growth did it give?
**A.** 106%

**Q.** For `CCOC(=O)c1cn2c3c(cc(C)cc3c1=O)C(=O)/C(=C/c1ccccc1)C2`, which growth is on record?
**A.** 96.7%

**Q.** Which growth does the source give for `N=c1ccc2nc3ccc(N)cc3sc-2c1` here?
**A.** 0.418% (active)

**Q.** With `CC12CCC3C4(C)COC(c5ccccc5Cl)OC4CCC3(C)C1CC(C1=CCOC1=O)O2` (stereo not given) as the compound, how does the growth read?
**A.** 64.4%

**Q.** How did the growth turn out when `c1cc(C2=N[C@@H]3c4ccccc4C[C@@H]3O2)nc(C2=N[C@@H]3c4ccccc4C[C@@H]3O2)c1` was run?
**A.** 109%

**Q.** With `COC1=C(OC)C(=O)C(CCCCCCCCCC[P+](c2ccccc2)(c2ccccc2)c2ccccc2)=C(C)C1=O` as the compound, how does the growth read?
**A.** -34.2% (active)

**Q.** How did the growth turn out when `N=C(N)c1ccc(-c2cc(Cl)cc(Cl)c2)cn1` was run?
**A.** 97.4%

**Q.** With `Nc1cccc(-c2nc3sccn3c2-c2ccnc(NCCNS(=O)(=O)c3ccc(C(F)(F)F)cc3)n2)c1` as the compound, how does the growth read?
**A.** 53.4%

**Q.** For `C=C1CCC2C(C)(CO)C(O)CCC2(C)C1C/C=C1/C(=O)OCC1O/C=C/c1ccccc1` (stereo not given), which growth is on record?
**A.** 75.7%

**Q.** With `CCN(CC)CCC(CNc1ccnc2cc(Cl)ccc12)c1ccccc1` (stereo not given) as the compound, how does the growth read?
**A.** 79.9%

**Q.** How did the growth turn out when `COc1ccc(-c2ccc(-c3ccc(C(=N)N)cn3)s2)cc1OC` was run?
**A.** 109%

**Q.** With `Cn1cnc2c(N3CCN(C(=O)OCc4ccc5c(Cl)cc(Cl)c(O)c5n4)CC3)nc(Cl)nc21` as the compound, how does the growth read?
**A.** 66.8%

**Q.** `C=C1CCC2C(C)(CO)C(O)CCC2(C)C1C/C=C1/C(=O)OCC1Oc1ccccc1C` (stereo not given) was tested. Which growth did it give?
**A.** 34.3%

**Q.** For `COc1ccc(S(=O)(=O)NCCCNc2nccc(-n3ccc4cccnc43)n2)cc1`, which growth is on record?
**A.** 98.8%

**Q.** How did the growth turn out when `CCN(CC)CCC(CNc1ccnc2cc(Cl)ccc12)c1ccc(Cl)cc1` (stereo not given) was run?
**A.** 25%

**Q.** `N=C(N)c1ccc(-c2ccc(-c3ccc(-c4cccs4)s3)s2)cc1` was tested. Which growth did it give?
**A.** 94.7%

**Q.** `COc1ccc(Nc2nn3c(C)cc(C)nc3c2C(=O)Nc2ccc(C)cc2)c(OC)c1` was tested. Which growth did it give?
**A.** 105%

**Q.** Which growth does the source give for `CCCCCCN1CSC(=S)N(CCCCCC)C1` here?
**A.** 109%

**Q.** `O=C(NS(=O)(=O)c1ccccc1)n1cc(-c2ccncc2)c(-c2ccc(Cl)c(O)c2)n1` was tested. Which growth did it give?
**A.** 117%

What follows are compounds tested on HS 578T breast in the same assay as above. Conditions: 10 µM unless noted.

**Q.** `O=S(=O)(NCCCNc1nccc(-n2ccc3cccnc32)n1)c1cccc(C(F)(F)F)c1` was tested. Which growth did it give?
**A.** 100%

**Q.** `CC(C)(C)n1cc(-c2ccnc(NCCNS(=O)(=O)c3ccc(F)cc3)c2)c(-c2cccc(O)c2)n1` was tested. Which growth did it give?
**A.** 60.3%

**Q.** For `Cc1ccc(-c2cc3nc(C(Cl)Cl)nc(-c4ccccc4C)n3n2)cc1`, which growth is on record?
**A.** 82.2%

**Q.** How did the growth turn out when `O=C(NNC(=O)N1c2ccccc2C=Cc2ccccc21)c1ccc2ccccc2c1` was run?
**A.** 101%

**Q.** For `CN(C[C@H]1Cc2c(cccc2N2CCN(Cc3ccccn3)CC2)CN1)[C@H]1CCCc2cccnc21`, which growth is on record?
**A.** 92.2%

**Q.** How did the growth turn out when `CCCCCCCCC(C)OC(=O)c1nn(C(C)=O)c2ccccc12` (stereo not given) was run?
**A.** 101%

**Q.** Which growth does the source give for `OC(c1cc2cc(Br)ccc2c2cc(Br)ccc12)C1CCCCN1` (stereo not given) here?
**A.** -53.1% (active)

**Q.** With `O=C(NS(=O)(=O)c1ccc2ccccc2c1)n1cc(-c2ccncc2)c(-c2ccc(Cl)c(O)c2)n1` as the compound, how does the growth read?
**A.** 72.4%

**Q.** For `Cc1cc(N)n(S(=O)(=O)c2oc(-c3ccccc3)nc2C#N)n1`, which growth is on record?
**A.** 116%

**Q.** How did the growth turn out when `O=[N+]([O-])c1ccc(C(c2ccccc2)c2ccccc2)cc1` was run?
**A.** 109%

**Q.** How did the growth turn out when `CN(C)c1oc(C2OC2c2ccccc2)nc1C#N` (stereo not given) was run?
**A.** 90.1%

**Q.** With `Cc1ccc(S(=O)(=O)NC(=O)n2cc(-c3ccncc3)c(-c3ccc(Cl)c(O)c3)n2)cc1` as the compound, how does the growth read?
**A.** 107%

**Q.** `CN(CCCCN(C[C@H]1Cc2ncccc2CN1)[C@H]1CCCc2cccnc21)C1CCC(F)(F)CC1` was tested. Which growth did it give?
**A.** 105%

**Q.** Which growth does the source give for `Cc1cc(C2(c3cc(C)c(O)cc3C)OS(=O)(=O)c3ccccc32)c(C)cc1O` here?
**A.** 96.3%

**Q.** Which growth does the source give for `CC1CN(c2oc(-c3ccccc3)nc2C#N)CC(C)O1` (stereo not given) here?
**A.** 102%

**Q.** With `NC(=O)CCCN1C/C(=C\c2ccccc2)C(=O)c2ccccc21` as the compound, how does the growth read?
**A.** 99.6%

**Q.** With `Cc1ccc(S(=O)(=O)NCCCNc2cc(-c3cn(C(C)(C)C)nc3-c3cccc(O)c3)ccn2)cc1` as the compound, how does the growth read?
**A.** 60%

**Q.** With `Cc1nc2ncccc2nc1Nc1ccc(S(=O)(=O)Nc2ccccn2)cc1` as the compound, how does the growth read?
**A.** 92.9%

**Q.** How did the growth turn out when `COc1ccc(NC(=O)c2c(Nc3ccc(OC)cc3OC)n[nH]c2N)c(OC)c1` was run?
**A.** 96%

**Q.** How did the growth turn out when `CCOC(=O)c1cn2c3c(cc(C)cc3c1=O)C(=O)/C(=C/c1ccccc1)C2` was run?
**A.** 103%

**Q.** For `N=c1ccc2nc3ccc(N)cc3sc-2c1`, which growth is on record?
**A.** 51.9%

**Q.** With `CC12CCC3C4(C)COC(c5ccccc5Cl)OC4CCC3(C)C1CC(C1=CCOC1=O)O2` (stereo not given) as the compound, how does the growth read?
**A.** 76.1%

**Q.** For `C=C1CCC2C(C)(CO)C(O)CCC2(C)C1CC(NCc1ccccc1)C1=CCOC1=O` (stereo not given), which growth is on record?
**A.** 104%

**Q.** For `c1cc(C2=N[C@@H]3c4ccccc4C[C@@H]3O2)nc(C2=N[C@@H]3c4ccccc4C[C@@H]3O2)c1`, which growth is on record?
**A.** 98.2%

**Q.** With `COC1=C(OC)C(=O)C(CCCCCCCCCC[P+](c2ccccc2)(c2ccccc2)c2ccccc2)=C(C)C1=O` as the compound, how does the growth read?
**A.** -58.9% (active)

**Q.** With `COc1ccc(-c2cc(-c3ccccc3)nc(SCCCC(=O)NO)n2)cc1OC` as the compound, how does the growth read?
**A.** 18%

**Q.** Which growth does the source give for `N=C(N)c1ccc(-c2cc(Cl)cc(Cl)c2)cn1` here?
**A.** 87.2%

**Q.** With `Nc1cccc(-c2nc3sccn3c2-c2ccnc(NCCNS(=O)(=O)c3ccc(C(F)(F)F)cc3)n2)c1` as the compound, how does the growth read?
**A.** -15.1% (active)

**Q.** With `C=C1CCC2C(C)(CO)C(O)CCC2(C)C1C/C=C1/C(=O)OCC1O/C=C/c1ccccc1` (stereo not given) as the compound, how does the growth read?
**A.** 96.3%

**Q.** With `CCN(CC)CCC(CNc1ccnc2cc(Cl)ccc12)c1ccccc1` (stereo not given) as the compound, how does the growth read?
**A.** 46.8%

**Q.** `COc1ccc(-c2ccc(-c3ccc(C(=N)N)cn3)s2)cc1OC` was tested. Which growth did it give?
**A.** 97.2%

**Q.** How did the growth turn out when `Cn1cnc2c(N3CCN(C(=O)OCc4ccc5c(Cl)cc(Cl)c(O)c5n4)CC3)nc(Cl)nc21` was run?
**A.** 75.7%

**Q.** With `C=C1CCC2C(C)(CO)C(O)CCC2(C)C1C/C=C1/C(=O)OCC1Oc1ccccc1C` (stereo not given) as the compound, how does the growth read?
**A.** 105%

**Q.** How did the growth turn out when `COc1ccc(S(=O)(=O)NCCCNc2nccc(-n3ccc4cccnc43)n2)cc1` was run?
**A.** 92.3%

**Q.** With `CCN(CC)CCC(CNc1ccnc2cc(Cl)ccc12)c1ccc(Cl)cc1` (stereo not given) as the compound, how does the growth read?
**A.** -66.8% (active)

**Q.** `N=C(N)c1ccc(-c2ccc(-c3ccc(-c4cccs4)s3)s2)cc1` was tested. Which growth did it give?
**A.** 99.3%

**Q.** Which growth does the source give for `COc1ccc(Nc2nn3c(C)cc(C)nc3c2C(=O)Nc2ccc(C)cc2)c(OC)c1` here?
**A.** 105%

**Q.** For `CCCCCCN1CSC(=S)N(CCCCCC)C1`, which growth is on record?
**A.** 105%

**Q.** For `O=C(NS(=O)(=O)c1ccccc1)n1cc(-c2ccncc2)c(-c2ccc(Cl)c(O)c2)n1`, which growth is on record?
**A.** 106%
